beta cell repl = inducers of beta-cell replication in MIN6 cells; MIN6 cells proliferation, ATPlite luminescence, 48 h; cells starved in 0.2% serum; 100% = growth in 10% serum; proliferation, % at 10 µM; 330,000 compounds, 0.29% hits; AID 2380;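 active means compounds whose signal lies at least 3.5 SD above the mean of all wells on their plate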;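 further: 0% = DMSO-treated cells in low-serum medium and 100% = 10% serum control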
Myeloid diff 2 = compounds promoting myeloid differentiation; ER-HoxA9 myeloid progenitors, lysozyme-GFP differentiation, flow cytometry; calls only at 10 µM; 360,000 compounds, 1% hits; AID 624256;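 active means normalized GFP-positive differentiation at or above the plate's own cutoff, the solvent-only control mean plus 3 SD; inconclusive means no clear call, values can overlap the other calls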;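 further: cells exposed to compound for four days before flow analysis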
ABCB6 inh MLPCN = inhibitors of human ABC transporter ABCB6. AID 602162. 360,000 compounds, 0.19% hits. K562-ABCB6 porphyrin accumulation, flow cytometry, 1 h; hits give low values. Q9NP58. fluorescence ratio to DMSO, % at 10 µM;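 active means fluorescence ratio to DMSO below 75%, the collection mean minus 3 SD; inconclusive means too few cells collected in the well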;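 further: signal is porphyrin accumulated inside mitochondria; 100% equals median channel fluorescence of DMSO control wells; lower ratio means ABCB6 inhibition with less porphyrin fluorescence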
Target sequence (Q9NP58 whole entry, looked up): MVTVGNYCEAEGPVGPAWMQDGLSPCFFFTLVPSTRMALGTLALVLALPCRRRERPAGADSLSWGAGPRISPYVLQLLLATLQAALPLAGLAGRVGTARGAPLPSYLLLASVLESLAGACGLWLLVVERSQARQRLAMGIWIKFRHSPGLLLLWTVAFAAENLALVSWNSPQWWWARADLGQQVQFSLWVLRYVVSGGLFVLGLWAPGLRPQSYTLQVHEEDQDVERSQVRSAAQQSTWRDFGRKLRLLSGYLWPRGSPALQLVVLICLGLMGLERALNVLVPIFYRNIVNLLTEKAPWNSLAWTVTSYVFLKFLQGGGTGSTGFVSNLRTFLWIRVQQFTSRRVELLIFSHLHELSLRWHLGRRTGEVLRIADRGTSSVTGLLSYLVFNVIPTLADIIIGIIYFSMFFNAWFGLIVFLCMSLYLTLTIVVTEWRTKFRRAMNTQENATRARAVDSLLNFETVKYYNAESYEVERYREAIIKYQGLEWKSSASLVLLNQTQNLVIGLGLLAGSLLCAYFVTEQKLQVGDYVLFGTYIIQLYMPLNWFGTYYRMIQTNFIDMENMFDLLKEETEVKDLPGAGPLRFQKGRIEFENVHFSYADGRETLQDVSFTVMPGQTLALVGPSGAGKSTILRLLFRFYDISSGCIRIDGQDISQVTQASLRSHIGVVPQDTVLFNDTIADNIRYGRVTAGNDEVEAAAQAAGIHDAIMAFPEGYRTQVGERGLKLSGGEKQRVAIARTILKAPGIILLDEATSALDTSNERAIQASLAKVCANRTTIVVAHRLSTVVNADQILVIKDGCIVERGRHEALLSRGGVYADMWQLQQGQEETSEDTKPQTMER
Cardio protect = protects H9c2 cardiomyocytes from peroxide injury; H2O2 injury protection, ATPLite, 2 h; protection from H2O2 cell death, % at 20 µM; 360,000 compounds, 0.63% hits; AID 588492;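 active means compounds giving at least 50% protection of heart cells from peroxide-induced death in the single-dose screen, raw or plate-pattern-corrected value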;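 further: 0% = DMSO wells with peroxide and 100% = DMSO wells without peroxide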
hiPSC survival = increases survival of single human iPS cells. AID 602274. survival enhancement, % at 20 µM. 360,000 compounds, 0.044% hits. hiPSC single-cell survival, ATPlite luminescence; 100% = ROCK inhibitor wells, 0% = DMSO; in the data active means survival enhancement above about 18%;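 further: cells exposed to compounds for 16 hours before the ATP read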
An asterisk follows results filed as active. Most compounds without a hit are left out; they make up all but 2.2% or so of the library.

NC(=O)C1CCN(c2ncnc3c(-c4ccccc4)nsc23)CC1 was read as beta cell repl -4, Myeloid diff 2 inactive, ABCB6 inh MLPCN 101, Cardio protect -6 and hiPSC survival -1.
CCOc1cc(C(=O)Nc2cc(C(=O)OC)ccc2C)ccc1OCC(=O)N1CCOCC1 was read as beta cell repl -1, Myeloid diff 2 inactive, ABCB6 inh MLPCN 98, Cardio protect 4 and hiPSC survival 0.
`CC(=O)Nc1cc(-c2cccc(C(=O)N(C)C)c2)cn2c(-c3ccc(C(C)=O)cc3)cnc12` gave Myeloid diff 2 inactive, ABCB6 inh MLPCN 90, Cardio protect 55* and hiPSC survival 0.
O=C(CC1CCCC1)N1CCN(S(=O)(=O)c2ccccc2)CC1 was read as beta cell repl 8, Myeloid diff 2 active, ABCB6 inh MLPCN 122, Cardio protect 1 and hiPSC survival 0.
For NC(=O)N/N=C/c1cn(-c2ccccc2)nc1-c1cccnc1 the results were beta cell repl -2.
Screening COc1ccc(-c2ccc(C(=O)NCc3ccc(F)c(F)c3)c3occc23)c(C)c1 returned Myeloid diff 2 inactive, ABCB6 inh MLPCN 105, Cardio protect -22 and hiPSC survival -1.
Cc1sc2nc(CSCC(=O)N(C)c3ccccc3)[nH]c(=O)c2c1C was read as beta cell repl -1, Myeloid diff 2 inactive, ABCB6 inh MLPCN 110, Cardio protect 66* and hiPSC survival 1.
`Cc1cccc(NC(c2ccc(C)s2)c2ccc3ccc(C)nc3c2O)n1` (centres undefined) gave beta cell repl 0, Myeloid diff 2 inactive, ABCB6 inh MLPCN 95, Cardio protect 91* and hiPSC survival -2.
For NNC(=O)c1oc2nc(-c3ccc(Cl)cc3)cc(-c3ccccc3)c2c1N the results were Myeloid diff 2 active, ABCB6 inh MLPCN 109, Cardio protect 4 and hiPSC survival 0.
For CCOC(=O)C1=C(COC(=O)/C=C/c2ccc(F)cc2)NC(=O)NC1C (centres undefined) the results were Myeloid diff 2 inactive, ABCB6 inh MLPCN 96, Cardio protect 45* and hiPSC survival 3.
O=C(CSc1ccsc1[N+](=O)[O-])NCc1ccccc1 was read as beta cell repl -3, Myeloid diff 2 inactive, ABCB6 inh MLPCN 90, Cardio protect -7 and hiPSC survival 0.
CC1(C)CC(=O)c2c(oc3cc(O)c(O)cc23)C1 was read as beta cell repl -4, Myeloid diff 2 inactive, ABCB6 inh MLPCN 98, Cardio protect 90* and hiPSC survival -2.
CC(=O)c1cccc(-c2cnc3c(NC=O)cc(-c4ccccc4F)cn23)c1 was read as Myeloid diff 2 inactive, ABCB6 inh MLPCN 96, Cardio protect 59* and hiPSC survival 2.
CCCN1CCN(CCCNC(=O)C2CCN(c3nnc(-n4cccc4)s3)CC2)CC1 was read as beta cell repl 0, Myeloid diff 2 inactive, ABCB6 inh MLPCN 101, Cardio protect -4 and hiPSC survival 6.
COCC(C)n1c(C)cc(C(=O)COC(=O)c2nc3nc(C)cc(C)n3n2)c1C (centres undefined) was read as beta cell repl 0, Myeloid diff 2 inactive, ABCB6 inh MLPCN 99, Cardio protect 2 and hiPSC survival 1.
Screening CCOc1nc2cnccc2n(CC(=O)Nc2c(F)c(F)cc(F)c2F)c1=O returned beta cell repl -1, Myeloid diff 2 inactive, ABCB6 inh MLPCN 100, Cardio protect -4 and hiPSC survival -1.
`CCOC(=O)CC1C(=O)NCCN1c1nc2ccc(C)cn2c(=O)c1/C=C1\SC(=S)N(CC(C)C)C1=O` (centres undefined) gave beta cell repl -3, Myeloid diff 2 active, ABCB6 inh MLPCN 870, Cardio protect 2 and hiPSC survival 0.
`CC(c1ccco1)N(C(=O)c1cc(Cl)cc(Cl)c1)c1ccccn1` (centres undefined) gave beta cell repl 0.0*, ABCB6 inh MLPCN 91, Cardio protect -1 and hiPSC survival 0.
CCN(CC)C(=O)CSc1nc(-c2ccco2)cc(C(F)(F)F)c1C#N was read as beta cell repl -1, Myeloid diff 2 inactive, ABCB6 inh MLPCN 97, Cardio protect -6 and hiPSC survival -3.
Screening O=C(CSc1nnc(CN2CCOCC2)n1-c1ccc(Cl)cc1)Nc1cc(Cl)ccc1O returned beta cell repl -1, Myeloid diff 2 inactive, ABCB6 inh MLPCN 92, Cardio protect -1 and hiPSC survival 0.
`O=c1/c(=C\c2ccc(O)cc2)sc2n1C(c1ccccc1)C(c1ccccc1)=NN=2` (centres undefined) gave beta cell repl -6, Myeloid diff 2 active, ABCB6 inh MLPCN 148, Cardio protect 13 and hiPSC survival -1.
Cc1ccc(N2/C(=N/c3nc(C)cc(C)n3)NC(=O)CC2C(=O)O)cc1 (centres undefined) was read as beta cell repl -2, Myeloid diff 2 inactive, ABCB6 inh MLPCN 92, Cardio protect -1 and hiPSC survival -2.
`COc1cc(C(=O)Nc2cccc(-c3nnc(-c4ccco4)o3)c2)ccc1OC(C)=O` gave beta cell repl -2, Myeloid diff 2 inactive, ABCB6 inh MLPCN 88, Cardio protect 79* and hiPSC survival 0.
Screening Cc1ccc(Oc2ccccc2/C=C2\SC(=O)N(C)C2=O)cc1 returned beta cell repl -6, Myeloid diff 2 inactive, ABCB6 inh MLPCN 74*, Cardio protect -3 and hiPSC survival -1.
For CC1(C(=O)NS(=O)(=O)c2ccc(F)cc2F)CCN1C(=O)CC1CCCC1 (centres undefined) the results were Myeloid diff 2 inactive, ABCB6 inh MLPCN 99, Cardio protect -5 and hiPSC survival 1.
Screening CCc1ccc(NSc2ccccc2[N+](=O)[O-])cc1 returned beta cell repl -4, ABCB6 inh MLPCN 95, Cardio protect -14 and hiPSC survival -1.
`COc1ccc(Cn2nnnc2CN(Cc2cc3cc(C)ccc3[nH]c2=O)C2CCCC2)cc1` gave beta cell repl -3, Myeloid diff 2 inactive, ABCB6 inh MLPCN 101, Cardio protect 11 and hiPSC survival 1.
Screening O=C(c1ccc(CSc2nc3ccncc3[nH]2)cc1)N1CCN(c2cccc(Cl)c2)CC1 returned beta cell repl -7, Myeloid diff 2 active, ABCB6 inh MLPCN 93, Cardio protect -24 and hiPSC survival -1.
`Cc1nn(-c2ccccc2)c(C)c1/C=N/NC(=O)c1cc(C2CC2)[nH]n1` gave beta cell repl 1, Myeloid diff 2 inactive, ABCB6 inh MLPCN 100, Cardio protect 60* and hiPSC survival 5.
Screening CCN1CCN(CCCNC(=O)C2CCN(c3nnc(-n4cccc4)s3)CC2)CC1 returned beta cell repl -2, Myeloid diff 2 active, ABCB6 inh MLPCN 97, Cardio protect 3 and hiPSC survival 0.
Screening CCN1C(=O)/C(=C/C=C2/Sc3ccc4ccccc4c3N2CCO)SC1=S returned beta cell repl -1, Myeloid diff 2 active, ABCB6 inh MLPCN 438, Cardio protect 6 and hiPSC survival 0.
Screening CC(C)c1ccccc1OCCNC(=O)c1cncc(Br)c1 returned beta cell repl -1, Myeloid diff 2 inactive, ABCB6 inh MLPCN 91, Cardio protect -11 and hiPSC survival 0.
